Here are results for 40 compounds from PubChem BioAssay (Tox21).

Results filed as inconclusive are left out. A number with no mark means an inactive call. Calls follow the shape of the dose curve; as a rule, active = well fitted activation curve with a large enough effect in the signal ratio in the repeat runs (not every such curve was filed as active); inconclusive = weak or mixed curves; inactive = flat fitted curve, though single readings scatter; the % refers to the signal ratio.
% is scaled to controls: 0 for no effect and ±100 for the full control effect.

The assay can be described thus: p53 small molecule agonists, cell-based qHTS assay (AID 1963582). To be noted: HCT-116 p53RE-bla reporter, beta-lactamase FRET ratio, 16 h; series mostly up to 66 µM; activation: at the top concentration. An excerpt: National Center for Advancing Translational Sciences [NCATS]
Division of Preclinical Innovation [DPI]
U.S. Environmental Protection Agency [EPA]
National Institutes of Environmental Health Sciences [NIEHS]
National Toxicology Program [NTP]
U.S. Food and Drug Administration [FDA]
p53, a tumor suppressor protein, is activated following cellular insult, including DNA damage and other cellular stresses. The activation of p53 regulates cell fate by inducing DNA repair, cell cycle arrest, apoptosis, or cellular senescence. The activation of p53, therefore, is a good indicator of DNA damage and other cellular stresses. […] The activation of the reporter gene under culture conditions can be detected by fluorescence intensity. This cell line was used to screen the Tox21 10K compound library in a 1536-well plate format and to identify agonists that activate the p53 signaling pathway.
Tox21 Assay Protocol Summary:
The p53RE-bla cells were dispensed at 4,000 cells/5 ul/well in 1536-well black wall/clear bottom plates using a Multidrop dispenser. After the assay plates were incubated at a 37 C/5% CO2 incubator for 5 hours, 23 nL of compounds dissolved in DMSO, positive controls or DMSO only was transferred to the assay plate by a pin tool. The plates were incubated at 37 C for 16 hours. After 1 uL of LiveBLAzerTM B/G FRET substrate was added using a Flying Reagent Dispenser, the plates were incubated at room temperature for 2 hours, and fluorescence intensity was measured by an Envision plate reader.
Background: qHTS replaces the single test concentration by a dilution series.
Turning to `C#C[C@]1(OC(C)=O)CC[C@H]2[C@@H]3CCC4=C[C@@H](OC(C)=O)CC[C@@H]4[C@H]3CC[C@@]21C`, the “activation” value is -6.14% [at 30.3 µM].

Consider `CN(C)CCN1C(=O)c2ccccc2N(C)c2ccccc21`, for which the “activation” value was 1.84% [at 30.3 µM]. In the case of `Nc1ccc(C(=O)NCC(=O)O)cc1` it was 0.655% [at 30.3 µM]; in that of `CCOC(=O)c1ccc(OC(=O)CCCCCN=C(N)N)cc1`, -3.12% [at 30.3 µM]. With `CO[Si](CCCn1c(=O)n(CCC[Si](OC)(OC)OC)c(=O)n(CCC[Si](OC)(OC)OC)c1=O)(OC)OC` the figure was -0.39% [at 30.3 µM]; with `CC(C)NCC(O)c1ccc(NS(C)(=O)=O)cc1` (stereo not given), -0.458%. With `C=CC(=C)CC/C=C(\C)CCC=C(C)C` the figure was -2.41% [at 13.5 µM]; with `CCOC(=O)[C@H](O)[C@@H](O)C(=O)OCC`, -2.67%. Consider `Cc1cc2c(OCC(CNC(C)(C)C)OC(=O)c3ccccc3)cccc2[nH]1` (stereo not given), for which the “activation” value was -4.17% [at 30.3 µM].

As for `CCN(CC)C(=O)N1CCN(C)CC1`, the “activation” value is 2.8% [at 30.3 µM].

Turning to `CCOC(=O)c1cnc2c(cnn2CC)c1NN=C(C)C`, the “activation” value was 2.46% [at 30.3 µM]. In the case of `COc1ccc(OC)c(OC)c1` it was -3.52%. With `C=CCOc1c(Br)cc(C(C)(C)c2cc(Br)c(OCC=C)c(Br)c2)cc1Br` the figure was -5.02% [at 30.3 µM].

`C=C[C@@H](C)CCC=C(C)C`: the “activation” value was 0.556%. For the compound `CCCCC`, the “activation” value is 0.569%. As for `CC(C)Cc1ccc(C(C)C(=O)OCc2ccccn2)cc1` (stereo not given), the “activation” value is -5.07% [at 30.3 µM].

As for `CO[C@H]1O[C@H](CO)[C@@H](O)[C@H](O)[C@H]1O`, the “activation” value was -0.589%. In the case of `Cc1ccc2oc(CN(Cc3ccccc3)C(=O)Nc3c(F)cc(F)cc3F)c(-c3ccc(Cl)cc3)c2c1` it was -0.935%; in that of `O=c1[nH]ncc2ccccc12`, 0.177%.

Regarding `CC(CCl)OC(C)CCl` (stereo not given), the “activation” value is 0.462%. In the case of `OCCC(F)(F)C(F)(F)C(F)(F)C(F)(F)C(F)(F)C(F)(F)C(F)(F)C(F)(F)F` it was 7.78%. In the case of `C[C@H]1NCc2cc(-c3ccc4c(=O)c(C(=O)O)cn(C5CC5)c4c3OC(F)F)ccc21` it was -3.01% [at 13.5 µM]; in that of `Cn1cnc2ncnc(N)c21`, -0.7% [at 30.3 µM].

`CCCCOCCOC(=O)c1cccnc1`: the “activation” value was -4.78% [at 30.3 µM]. `CC(C)=NNC(N)=S`: the “activation” value was -3.48%. For the compound `CC(=O)Oc1cc2c(s1)CCN(C(C(=O)C1CC1)c1ccccc1F)C2` (stereo not given), the “activation” value is -1.62% [at 30.3 µM]. As to `CC(CO)(CO)C(=O)O`, the “activation” value is -1.69%. With `C=CC(=O)O` the figure was -0.404% [at 30.3 µM]; with `COc1cc2c(cc1OC)CN(C(=O)[C@H](C)N[C@@H](CCc1ccccc1)C(=O)O)[C@H](C(=O)O)C2`, -0.649% [at 30.3 µM]; with `Nc1nc(-c2ccc([N+](=O)[O-])cc2)cs1`, -3.77%. On to `O=C(C1CCCCC1)N1CC(=O)N2CCCc3ccccc3C2C1` (stereo not given), for which the “activation” value is -0.0594% [at 30.3 µM]. In the case of `C#Cc1ccc(-c2ccccc2F)cc1` it was 0.0589% [at 30.3 µM]; in that of `CCC(C)N(C)C(=O)c1cc2ccccc2c(-c2ccccc2Cl)n1` (stereo not given), -3.23% [at 30.3 µM]; in that of `CCOC(=O)COc1ccc(C)cc1`, 0.452%. In the case of `CN(C)CCn1nnnc1SCC1=C(C(=O)O)N2C(=O)[C@@H](NC(=O)Cc3csc(N)n3)[C@H]2SC1`, the “activation” value is -0.356% [at 30.3 µM]. With `CCC(=O)O[C@]1(C(=O)CCl)[C@@H](C)C[C@H]2[C@@H]3CCC4=CC(=O)C=C[C@]4(C)[C@@]3(F)[C@@H](O)C[C@@]21C` the figure was -5.98% [at 30.3 µM]; with `CC1(c2ccccc2)OC(C(=O)O)=CC1=O` (stereo not given), -0.0252% [at 30.3 µM]; with `OCCN(CCO)CCN(CCO)CCO`, -1.22%. Consider `CC(C(=O)O)c1ccc(/C=C2\CCCCC2=O)cc1` (stereo not given), for which the “activation” value is -3.59% [at 30.3 µM].

`CCOc1ccc2ccccc2c1C(=O)N[C@@H]1C(=O)N2[C@@H]1SC(C)(C)[C@@H]2C(=O)O`: the “activation” value was -6.58% [at 30.3 µM].
